Pf Dd2 growth: P. falciparum Dd2 growth inhibitors, primary screen, SYBR Green fluorescence, single dose replicates | 72 h; hits give low values | activity change, % at 10 µM | hit rate 2.3% among 94,000 | AID 1159554, 2015; in the data active means activity change below about -80%
C diff growth: C. difficile growth inhibitors, primary screen, HTS; Clostridium difficile clinical isolate growth, OD600, 24 h; hits give low values; growth activity, negative = inhibition, % at 16 µg/mL (by protocol); hit rate 0.25% among 86,000;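 active means mean growth activity at or below -80% and every replicate also at or below -80%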;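 further: 0% = DMSO wells and -100% = levofloxacin 16 µg/mL wells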
The depositor's hits bear a star. A selection: hits, their analogues and other compounds. The true share with any hit is near 2.3%.

How did CO[C@@H]1CN(C)C(=O)c2ccc(NS(=O)(=O)CC(F)(F)F)cc2OC[C@H](C)N(C)C[C@@H]1C do in these assays?
Pf Dd2 growth: -27; C diff growth: -2

Results for C[C@@H]1CN([C@H](C)CO)C(=O)c2cc(NC(=O)Cc3ccccc3)ccc2O[C@@H](C)CCCCO[C@@H]1CN(C)S(=O)(=O)c1ccc(F)cc1 ?
Pf Dd2 growth: -89*

What do the screens show for `CC(C)NC(=O)N(C)C[C@@H]1Oc2ccc(NC(=O)Cn3cnnn3)cc2C(=O)N([C@@H](C)CO)C[C@H]1C`?
Pf Dd2 growth: 25; C diff growth: -1

How did COc1cccc(-c2ccc(C3[C@@H]4CN(Cc5cccc(F)c5)C[C@H]3N4)cc2)c1 (stereo not given in full) do in these assays?
Pf Dd2 growth: -66; C diff growth: -99*

What do the screens show for `C[C@H]1CN([C@@H](C)CO)C(=O)c2cc(NC(=O)C3CC3)ccc2O[C@@H]1CN(C)Cc1ccncc1`?
Pf Dd2 growth: 3; C diff growth: -3

How did COc1ccccc1S(=O)(=O)N[C@@H]1CC[C@@H](CCNC(=O)C2CC2)O[C@@H]1CO do in these assays?
Pf Dd2 growth: -1; C diff growth: -1

What do the screens show for `C[C@@H]1CN([C@H](C)CO)C(=O)c2cc(NC(=O)NC3CCCCC3)ccc2O[C@@H](C)CCCCO[C@@H]1CN(C)Cc1ccc(C(F)(F)F)cc1`?
Pf Dd2 growth: -69; C diff growth: 10

How did COc1ccc2c3c([nH]c2c1)[C@H](CO)N(C(=O)Cc1ccccc1)CC31CCN(C)CC1 do in these assays?
Pf Dd2 growth: -14; C diff growth: 0

Results for C[C@@H]1CN([C@@H](C)CO)C(=O)c2cccc(NC(=O)Nc3ccc(C(F)(F)F)cc3)c2O[C@@H]1CN(C)Cc1ccc(Oc2ccccc2)cc1 ?
Pf Dd2 growth: -72; C diff growth: -96*

Results for C[C@@H]1CCCCO[C@@H](CN(C)Cc2ccc(C(F)(F)F)cc2)[C@H](C)CN([C@H](C)CO)C(=O)c2cc(NC(=O)CCCN(C)C)ccc2O1 ?
Pf Dd2 growth: -89*; C diff growth: 6

What do the screens show for `COc1ccc2c3c([nH]c2c1)[C@@H](CO)N(Cc1ccccc1Cl)CC31CN(C(=O)C2CC2)C1`?
Pf Dd2 growth: -71; C diff growth: 5

What do the screens show for `C[C@@H]1CN([C@H](C)CO)C(=O)c2c(c3ccccc3n2C)-c2ccccc2CO[C@H]1CN(C)Cc1ccc(Cl)c(Cl)c1`?
Pf Dd2 growth: -89*; C diff growth: 12

How did O=C(C[C@@H]1C=C[C@H](NS(=O)(=O)c2cccc(F)c2)[C@@H](CO)O1)N1CCCCC1 do in these assays?
Pf Dd2 growth: 7; C diff growth: -3

How did CCCNC(=O)N1CC2(CN(C(=O)Nc3cccc(F)c3)C2)c2c(n(C)c3cc(OC)ccc23)[C@@H]1CO do in these assays?
Pf Dd2 growth: -25; C diff growth: 12

How did COc1ccc2c3c([nH]c2c1)[C@@H](CO)N(Cc1ccc(F)cc1)CC31CCN(C(C)=O)CC1 do in these assays?
Pf Dd2 growth: 35

Results for C[C@H]1CCCCO[C@@H](CN(C)C(=O)C2CCCCC2)[C@@H](C)CN([C@@H](C)CO)C(=O)c2cc(NC(=O)Nc3ccc(F)cc3)ccc2O1 ?
Pf Dd2 growth: -85*; C diff growth: -4

What do the screens show for `c1cc(-c2ccc(C3[C@@H]4CN(Cc5nccs5)C[C@H]3N4)cc2)ccn1` (stereo not given in full)?
Pf Dd2 growth: -74; C diff growth: 5

What do the screens show for `C[C@H](CO)N1C[C@H](C)[C@@H](CN(C)Cc2ccc(C(=O)Nc3ccccc3N)cc2)Oc2ccc(NC(=O)Cc3ccccc3)cc2C1=O`?
Pf Dd2 growth: -79; C diff growth: -1

Results for CCNC(=O)C[C@H]1C=C[C@@H](NC(=O)C2CCOCC2)[C@H](CO)O1 ?
Pf Dd2 growth: -9; C diff growth: 6

What do the screens show for `COc1ccc2c3c(n(C)c2c1)[C@@H](CO)NCC31CN(Cc2ccc(-c3ccccn3)cc2)C1`?
Pf Dd2 growth: -89*; C diff growth: 10

What do the screens show for `CO[C@@H]1CN(C)C(=O)c2cc(NC(=O)C3CCC3)ccc2OC[C@H](C)N(Cc2ccncc2)C[C@H]1C`?
Pf Dd2 growth: 16; C diff growth: 1

What do the screens show for `Cc1ccc(S(=O)(=O)N(C)C[C@@H]2OCCCC[C@H](C)Oc3ccc(NC(=O)Nc4ccccc4)cc3C(=O)N([C@H](C)CO)C[C@@H]2C)cc1`?
Pf Dd2 growth: inconclusive; C diff growth: -1

Results for CO[C@H]1CN(C)C(=O)c2cc(NC(=O)CC(F)(F)F)ccc2OC[C@H](C)N(C(=O)c2ccccc2F)C[C@@H]1C ?
Pf Dd2 growth: 16; C diff growth: -6

How did C[C@@H]1CN([C@@H](C)CO)C(=O)c2c(c3ccccc3n2C)-c2ccccc2CO[C@H]1CN(C)S(=O)(=O)c1cccc(C#N)c1 do in these assays?
Pf Dd2 growth: -68; C diff growth: -3

How did C[C@@H]1CCCCO[C@@H](CN(C)S(=O)(=O)c2ccc(Cl)cc2)[C@@H](C)CN([C@H](C)CO)C(=O)c2cc(NC(=O)Nc3ccc(C(F)(F)F)cc3)ccc2O1 do in these assays?
Pf Dd2 growth: -86*; C diff growth: 19

Results for C[C@H]1CN([C@@H](C)CO)C(=O)c2cc(NC(=O)CCC(F)(F)F)ccc2O[C@@H]1CN(C)S(=O)(=O)c1ccc(Cl)cc1 ?
Pf Dd2 growth: -24; C diff growth: 1

How did COc1cccc(S(=O)(=O)Nc2ccc3c(c2)[C@@H]2C[C@H](CC(=O)NCc4ccc(Cl)cc4)O[C@H](CO)[C@@H]2O3)c1 do in these assays?
Pf Dd2 growth: -50

Results for C[C@@H]1CCCCO[C@@H](CN(C)Cc2ccc(Cl)c(Cl)c2)[C@H](C)CN([C@H](C)CO)C(=O)c2cc(NC(=O)C3CCCCC3)ccc2O1 ?
Pf Dd2 growth: -83*; C diff growth: 3

What do the screens show for `C[C@@H]1CN([C@@H](C)CO)C(=O)c2cccc(NC(=O)c3nc4ccccc4s3)c2O[C@@H]1CN(C)C(=O)Nc1cccc2ccccc12`?
Pf Dd2 growth: -88*

Results for CNC(=O)C[C@H]1CC[C@@H]2[C@@H](COc3ccc(NC(=O)Nc4ccc(F)cc4)cc3C(=O)N2C)O1 ?
Pf Dd2 growth: -7; C diff growth: -6

How did C[C@H]1CN([C@@H](C)CO)C(=O)Cc2cc(NC(=O)CCCCCC(=O)Nc3ccccc3N)ccc2O[C@H]1CN(C)Cc1ccc(-c2ccccc2)cc1 do in these assays?
Pf Dd2 growth: -82*; C diff growth: 0

What do the screens show for `C[C@@H](NC(=O)C[C@@H]1CC[C@@H](NC(=O)C2CCC2)[C@H](CO)O1)c1ccccc1`?
Pf Dd2 growth: 10

What do the screens show for `COc1ccccc1NC(=O)N1CCCCN2[C@H](C1)[C@H](c1ccc(-c3cccc(C)c3)cc1)[C@@H]2CO`?
Pf Dd2 growth: -6; C diff growth: 29

What do the screens show for `C[C@H]1CN([C@@H](C)CO)C(=O)c2c(c3ccccc3n2C)-c2ccccc2CO[C@@H]1CN(C)Cc1ccc(C(F)(F)F)cc1`?
Pf Dd2 growth: -58; C diff growth: 37

How did COCC(=O)N(C)C[C@@H]1Oc2cc(C#C[C@H](C)O)ccc2S(=O)(=O)N([C@H](C)CO)C[C@@H]1C do in these assays?
C diff growth: 1

What do the screens show for `COc1ccc2c3c(n(C)c2c1)[C@@H](CO)N(C)CC31CCN(C(=O)Nc2cccc(F)c2)CC1`?
Pf Dd2 growth: -73; C diff growth: 10
